Compound activity deposited in PubChem by several laboratories.
Calb FLC = C. albicans growth modulation with fluconazole. growth inhibition, % (test concentration not listed). C. albicans CaCi-2 (fluconazole-resistant clinical isolate) + fluconazole, Alamar Blue growth, 48 h. AID 1979. hit rate 0.57% among 300,000;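 active means growth inhibition above about 58% in most replicates, limit read from the data, passing the limit was not always enough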;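 further: all wells also contain fluconazole at 8 µg/ml as a sub-toxic cotreatment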
NadD block = NadD (S. aureus) enzyme inhibition. AID 602399. hit rate 0.78% among 360,000. inhibition, % at 20 µM. purified NadD enzyme, colorimetric absorbance read-out; in the data active means inhibition above about 26%
ATG4B inhibitor = blocks human ATG4B protease cleavage of LC3 substrate; ATG4B cleavage of LC3-PLA2, NBD-HPC fluorescence, 1 h; inhibition, % at 8.33 µM; hit rate 0.51% among 340,000; in the data active means inhibition above about 40%
Target sequence (Q9Y4P1 whole entry, looked up): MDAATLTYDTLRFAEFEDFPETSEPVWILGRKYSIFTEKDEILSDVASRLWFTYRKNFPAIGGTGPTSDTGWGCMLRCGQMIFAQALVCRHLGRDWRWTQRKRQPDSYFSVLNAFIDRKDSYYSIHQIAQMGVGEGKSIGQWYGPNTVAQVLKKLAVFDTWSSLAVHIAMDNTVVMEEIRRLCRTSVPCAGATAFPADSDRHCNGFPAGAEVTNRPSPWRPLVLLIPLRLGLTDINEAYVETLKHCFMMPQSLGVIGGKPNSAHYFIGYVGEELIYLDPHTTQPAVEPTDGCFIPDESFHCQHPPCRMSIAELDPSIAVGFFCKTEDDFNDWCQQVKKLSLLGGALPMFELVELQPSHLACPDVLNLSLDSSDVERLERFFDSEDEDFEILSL
SUMO Mot1 rescue = SUMOylation pathway inhibition by Mot1-301 growth rescue. growth rescue, % at 18.8 µM. hit rate 1% among 320,000. S. cerevisiae Mot1-301 growth rescue, ATP luminescence, 38.5C; percent above DMSO median, 100 means doubled;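 active means every valid replicate shows activation above 250% relative to neutral control wells; inactive means the rest, any valid replicate at or below 250%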
FAS TE block = inhibitors of human fatty acid synthase thioesterase domain | recombinant FAS-TE, OMFH fluorogenic substrate, fluorescence endpoint | P49327 | inhibition, % at 15 µM | hit rate 0.67% among 360,000;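 active means compounds whose normalised, plate-corrected inhibition of enzyme fluorescence in the single-dose primary screen is 50% or more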
Yeast Mot1 SUMO = inhibits SUMO pathway, affecting Mot1-301 yeast growth; shares compounds with SUMO Mot1 rescue; S. cerevisiae Mot1-301 galactose growth, ATP luminescence, 24 h; -100 = growth of slx-deleted rescue strain; growth activity, percent, % at 42 µM; 2,300 tested, under 10 active; AID 493004;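 active means Signal drops as the depositor expects, and the fitted half-maximal dose is no more than ten times the top valid tested dose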;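 further: more negative values mean stronger growth rescue toward the control strain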
Numbers stand for hits. This is a sample that favours compounds with a hit; in the whole collection about 3.1% have one here.

What do the screens show for `CC1CC(C)CN(CCCNC(=O)Cn2cccc2C(=O)c2ccccc2)C1` (configuration not stated)?
Calb FLC: inactive; NadD block: inactive; ATG4B inhibitor: inactive; SUMO Mot1 rescue: inactive; FAS TE block: inactive

How did CNc1nc(Nc2ccc(C)c(Cl)c2)c2cnn(C)c2n1 do in these assays?
Calb FLC: inactive; NadD block: inactive; ATG4B inhibitor: inactive; SUMO Mot1 rescue: inactive; FAS TE block: inactive

Results for CC(C)CN(C(=O)COC(=O)c1ccc2c(c1)OCO2)c1c(N)n(Cc2ccccc2)c(=O)[nH]c1=O ?
NadD block: inactive; ATG4B inhibitor: inactive; SUMO Mot1 rescue: 710; FAS TE block: inactive; Yeast Mot1 SUMO: inactive

What do the screens show for `O=C(NC1CC1)c1cccc2c1C(=O)c1ccc(N3CCC(Cc4ccccc4)CC3)cc1S2(=O)=O`?
NadD block: inactive; ATG4B inhibitor: inactive; SUMO Mot1 rescue: inactive; FAS TE block: inactive

Results for Cc1cnc(C(=O)N2CCCC(C(=O)c3ccc(C(C)(C)C)cc3)C2)cn1 (configuration not stated) ?
Calb FLC: inactive; NadD block: inactive; ATG4B inhibitor: inactive; SUMO Mot1 rescue: inactive; FAS TE block: inactive

What do the screens show for `CCOC(=O)c1[nH]c2ccc(Br)cc2c1NC(=O)CCN1CCOCC1`?
Calb FLC: inactive; NadD block: inactive; ATG4B inhibitor: inactive; SUMO Mot1 rescue: 413.1; FAS TE block: inactive; Yeast Mot1 SUMO: inactive

What do the screens show for `CC(=O)Nc1ccc(NC(=O)Cc2sc(-c3cccnc3)nc2-c2ccc(C)cc2)cc1`?
Calb FLC: inactive; NadD block: inactive; ATG4B inhibitor: inactive; SUMO Mot1 rescue: inactive; FAS TE block: inactive

What do the screens show for `COC(=O)c1ccccc1NC1CC(=O)N(c2c(C)cccc2C)C1=O` (configuration not stated)?
Calb FLC: inactive; NadD block: inactive; ATG4B inhibitor: inactive; SUMO Mot1 rescue: inactive; FAS TE block: inactive

How did CCOc1cc(C(N)=O)cc(Br)c1OC do in these assays?
Calb FLC: inactive; NadD block: inactive; ATG4B inhibitor: inactive; SUMO Mot1 rescue: inactive; FAS TE block: inactive

Results for CN(CC(=O)N1CCc2[nH]c3ccc(F)cc3c2C1)CC1OCCO1 ?
Calb FLC: inactive; ATG4B inhibitor: inactive; SUMO Mot1 rescue: 736.2; Yeast Mot1 SUMO: inactive

What do the screens show for `CS(=O)(=O)N1CCC(Oc2ccccc2C(=O)N2CCNC(=O)C2)CC1`?
Calb FLC: inactive; NadD block: inactive; ATG4B inhibitor: inactive; SUMO Mot1 rescue: 401.2; FAS TE block: inactive; Yeast Mot1 SUMO: inactive

Results for CCCN1C(=O)c2ccccc2NC1c1ccc(C)cc1 (configuration not stated) ?
Calb FLC: inactive; NadD block: inactive; ATG4B inhibitor: inactive; SUMO Mot1 rescue: 457.8; FAS TE block: inactive; Yeast Mot1 SUMO: inactive

Results for CC(=O)N(C(C)=O)C1=C(C#N)C2(CCCCC2)Cc2ccccc21 ?
Calb FLC: inconclusive; NadD block: inactive; ATG4B inhibitor: inactive; SUMO Mot1 rescue: 871; FAS TE block: inactive; Yeast Mot1 SUMO: inactive

How did COC(=O)[C@]1(Cc2ccccc2)N[C@H](c2ccc(-c3cc(C(C)=O)cs3)cc2)[C@@H]2C(=O)N(C)C(=O)[C@@H]21 do in these assays?
Calb FLC: inactive; NadD block: inactive; ATG4B inhibitor: inactive; SUMO Mot1 rescue: inactive; FAS TE block: inactive

What do the screens show for `CCN(Cc1nc2cc(Cl)ccc2c(=O)[nH]1)C(=O)c1cccc(OCc2c(C)noc2C)c1`?
NadD block: inactive; ATG4B inhibitor: inactive; SUMO Mot1 rescue: inactive; FAS TE block: inactive

How did CC(C)C(NC(=S)Nc1ccccc1)C(=O)O (configuration not stated) do in these assays?
Calb FLC: inactive; NadD block: inactive; ATG4B inhibitor: inactive; SUMO Mot1 rescue: 955.9; FAS TE block: inactive; Yeast Mot1 SUMO: inactive

How did CC(C)C(N)c1csc(Nc2ccc(C(=O)c3ccccc3)cc2)n1 (configuration not stated) do in these assays?
NadD block: inactive; FAS TE block: inactive

Results for COCC(=O)Nc1c(C(=O)Nc2ccc3c(c2)OCO3)oc2ccccc12 ?
Calb FLC: inactive; NadD block: inactive; ATG4B inhibitor: inactive; SUMO Mot1 rescue: 414.9; FAS TE block: inactive; Yeast Mot1 SUMO: inactive

Results for COC(=O)c1[nH]c2cc(C)ccc2c1NC(=O)CN1CCN(c2ccccc2OC)CC1 ?
Calb FLC: inactive; NadD block: inactive; ATG4B inhibitor: inactive; SUMO Mot1 rescue: 492; FAS TE block: inactive; Yeast Mot1 SUMO: inactive

What do the screens show for `O=S(=O)(c1ccccc1)N1CCN(c2nc3ccccc3s2)CC1`?
Calb FLC: inactive; NadD block: inactive; ATG4B inhibitor: inactive; SUMO Mot1 rescue: 453; FAS TE block: inactive; Yeast Mot1 SUMO: inactive

Results for COc1ccc(C=O)cc1COc1ccccc1F ?
Calb FLC: inactive; NadD block: inactive; ATG4B inhibitor: inactive; SUMO Mot1 rescue: inactive; FAS TE block: inactive

How did Cc1cc(C(=O)N/N=C/c2ccc3c(c2)OCO3)c2ccccc2n1 do in these assays?
Calb FLC: inactive; NadD block: inactive; ATG4B inhibitor: inactive; SUMO Mot1 rescue: 856.0; FAS TE block: inactive; Yeast Mot1 SUMO: inactive

How did COc1cc(NC(=O)CN2CCN(c3ccccc3F)CC2)cc(OC)c1 do in these assays?
NadD block: inactive; ATG4B inhibitor: inactive; SUMO Mot1 rescue: inactive; FAS TE block: inactive

Results for C[C@H]1CN(S(=O)(=O)c2c(F)cccc2F)CCN1S(=O)(=O)c1ccc2c(c1)OCCO2 ?
NadD block: inactive; ATG4B inhibitor: inactive; SUMO Mot1 rescue: inactive; FAS TE block: inactive

What do the screens show for `COC/C=C/C1=CC2=CC(=O)C(C)(OC(=O)c3cnc4ccccc4n3)C(=O)C2=CN1CCCOC(C)C` (configuration not stated)?
Calb FLC: inactive; NadD block: inactive; ATG4B inhibitor: inactive; SUMO Mot1 rescue: inactive; FAS TE block: inactive

Results for CCS(=O)(=O)N1CCC(C(=O)NCCCN2CCN(c3ccccc3F)CC2)CC1 ?
Calb FLC: inactive; NadD block: inactive; ATG4B inhibitor: inactive; SUMO Mot1 rescue: 481.4; FAS TE block: inactive; Yeast Mot1 SUMO: inactive

Results for CC1CCN(C(=O)CCNC(=O)c2ccccc2Cl)CC1 ?
Calb FLC: inactive; NadD block: inactive; ATG4B inhibitor: inactive; SUMO Mot1 rescue: inactive; FAS TE block: inactive

How did CC1=Nc2ccccc2/C1=C\c1nc(-c2ccccc2)oc1O do in these assays?
Calb FLC: inactive; NadD block: inactive; ATG4B inhibitor: inactive; SUMO Mot1 rescue: 622.8; FAS TE block: inactive; Yeast Mot1 SUMO: inactive

How did CC1(C)C2CC=C(/C=N/NC(=S)Nc3cccnc3)C1C2 (configuration not stated) do in these assays?
Calb FLC: inactive; NadD block: inactive; ATG4B inhibitor: inactive; SUMO Mot1 rescue: 745; FAS TE block: inactive; Yeast Mot1 SUMO: inactive

Results for CCOC(=O)c1ccc(-c2c(-c3ccccc3OC)sc3ccc(OC)cc23)cc1F ?
NadD block: inactive; ATG4B inhibitor: inactive; SUMO Mot1 rescue: inactive; FAS TE block: inactive
